Assay results: PubChem BioAssay AID1851 (National Center for Advancing Translational Sciences (NCATS), 2009)
In all, about 16,000 compounds went through this assay and about 5,800 (36%) were called active. About 23% were inconclusive and are not listed. This is one part of the list. Values without a mark were called inactive. Calls follow the shape of the dose curve; as a rule, active = well fitted curve in the direction sought with a large enough effect; inconclusive = small, poorly fitted or top-dose-only effect, or effect the other way; inactive = no such curve, though single readings can be large or run the other way.

The compounds below were run against Cytochrome P450 2C19 (Homo sapiens) (UniProt P33261) (assay: Cytochrome panel assay with activity outcomes). Conditions: recombinant CYP, pro-luciferin dealkylation, luminescence, p450-cyp2c19; series mostly up to 57.1 µM; activity, negative = inhibition: at the top concentration.
Sequence of Cytochrome P450 2C19 (Homo sapiens) (P33261 whole entry, looked up): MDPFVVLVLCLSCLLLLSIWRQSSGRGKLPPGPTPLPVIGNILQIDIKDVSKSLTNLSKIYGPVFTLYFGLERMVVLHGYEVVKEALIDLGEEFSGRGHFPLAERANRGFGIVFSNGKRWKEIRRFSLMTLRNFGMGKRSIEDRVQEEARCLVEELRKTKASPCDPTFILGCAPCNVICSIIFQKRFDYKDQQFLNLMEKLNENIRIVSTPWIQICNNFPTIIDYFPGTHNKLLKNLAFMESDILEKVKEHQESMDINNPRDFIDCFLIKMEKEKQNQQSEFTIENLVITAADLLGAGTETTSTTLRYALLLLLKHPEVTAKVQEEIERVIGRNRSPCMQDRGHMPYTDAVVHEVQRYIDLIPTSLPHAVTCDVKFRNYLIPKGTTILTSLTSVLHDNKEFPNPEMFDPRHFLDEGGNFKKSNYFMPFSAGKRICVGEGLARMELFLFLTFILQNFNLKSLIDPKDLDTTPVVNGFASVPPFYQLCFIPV
% is scaled to controls: 0 for no effect and ±100 for the full control effect.

Structure (SMILES)	activity, negative = inhibition	AC50
CC(C)C(=O)NCCn1ccc2ccccc21	–	6.31 µM (active)
CN1Cc2c(C(=O)OC(C)(C)C)ncn2-c2ccsc2C1=O	–	1.26 µM (active)
COc1ccc(C2=NC(C(F)(F)F)(C(F)(F)F)c3c(n(C)c(=O)n(C)c3=O)N2)cc1	41.7%	–
COc1cccc(OC)c1OCCCCN1CCCC1	-25.6%	–
CO[C@H]1COC(=O)[C@@H](Cc2ccccc2)NC(=O)[C@@H](C)COC(=O)CCC[C@@H]1C	-15.4% [at 11.4 µM]	–
Cc1ccc(S(=O)(=O)CC#CCOC(=O)c2ccc([N+](=O)[O-])cc2)cc1	–	7.94 µM (active)
COc1ccc(-n2c(CNC(=O)c3ccc(S(=O)(=O)N4CCCC4)cc3)n[nH]c2=S)cc1	-27.5%	–
CCOc1ccc(N2C(=O)CS/C2=N/NC(=O)COc2ccc3ccccc3c2)cc1	–	15.8 µM (active)
CO[C@@H]1/C=C\CC(=O)N[C@@H](C)C(=O)OC[C@@H](OC)[C@H](C)/C=C\CC(=O)OC[C@H]1C	-30.6% [at 11.4 µM]	–
c1cncc(-c2ccc3ncnc(NC4CCNCC4)c3c2)c1	-7.83%	–
Cc1ccc(NC(=O)c2ccccc2C(=O)O)cc1C	-34.4% [at 11.4 µM]	–
Cc1ccc(NC(=S)NCCN2CCOCC2)cc1C	–	5.01 µM (active)
CC1=NN(c2ccccc2)C(=O)[C@@H]1N=Nc1ccc(S(N)(=O)=O)cc1	20.1% [at 11.4 µM]	–
CN(C(=O)CC(NC(=O)c1ccccc1)(c1ccccc1)c1ccccc1)c1ccccc1	–	11.2 µM (active)
Cc1ccccc1-c1ccc2ncnc(N(C)C)c2c1	–	7.94 µM (active)
O=C(CCCNS(=O)(=O)c1cccc2nsnc12)NCCc1ccccc1	–	6.31 µM (active)
Cn1cccc1C(=O)N1CCC2(CCN(Cc3nccs3)CC2)CC1	-0.0178%	–
COc1ccc(C(=O)N2CCC3(CC2)CCN(c2ccncc2)CC3)cc1	5.92%	–
CCN(C(=O)Cn1c(=O)oc2ccccc21)c1cccc(C(F)(F)F)c1	–	3.55 µM (active)
O=C(c1ccccc1)c1ccc(OCC(O)CN2CCN(Cc3ccccc3)CC2)cc1 (stereo not given)	–	4.47 µM (active)
CC(=O)N=c1sccn1CC(=O)c1ccc([N+](=O)[O-])cc1	–	10 µM (active)
COc1cc(/C=N/O)cc(Br)c1OCc1cccc(Cl)c1	–	2 µM (active)
CCNc1ncc2ncc(=O)n(Cc3ccc(F)cc3)c2n1	–	15.8 µM (active)
CCN(c1ccccc1)S(=O)(=O)c1ccc(NC(=S)NC(=O)c2ccc(Br)o2)cc1	–	8.91 µM (active)

Structure (SMILES)	activity, negative = inhibition	AC50
CNc1nc(-c2ccc(N(C)C)cc2)nc2ccccc12	–	25.1 µM (active)
CCOC(=O)N/N=C1/C[C@@H](O)[C@@H](O)[C@@H]2[C@@H]3C(=O)N(Cc4ccccc4)C(=O)[C@H]3CC[C@H]12	10.9% [at 11.4 µM]	–
NC(N)=NC(=O)c1nc(Cl)c(N2CCCCCC2)nc1N	–	5.01 µM (active)
COc1ccc(-c2cn3c(C)c(C(=O)NCCN4CCOCC4)sc3n2)cc1	-22.6%	–
CCc1c(O)c2c(c(O)c1C(C)=O)C(=O)c1c(cc(O)c(C(=O)O)c1C(=O)O)C2=O	-9.38% [at 11.4 µM]	–
CCCNC(=O)OC[C@H]1O[C@@H](CCO/N=C2/[C@H]3O[C@@H]3[C@@H](O)[C@H]3[C@H]2CCn2c(=O)n(-c4ccccc4)c(=O)n23)C=C[C@@H]1Oc1ccc(OC)cc1	-3.58% [at 11.4 µM]	–
O=c1c(C=Nc2cccc(C(F)(F)F)c2)c[nH]n1-c1cccc(Cl)n1	-14.3%	–
COc1cccc(-c2cncnc2NCc2cccs2)c1	–	0.631 µM (active)
NC1(C(=O)O)CC(C(=O)O)C1 (stereo not given)	-15.2%	–
O=C(N/N=C\c1cn(-c2ccccc2)nc1-c1ccccc1)c1ccc2c(c1)OCO2	–	3.16 µM (active)
Cc1ccc(S(=O)(=O)CCc2nnc(NC(=O)COc3cccc(C)c3)s2)cc1	5.12%	–
CC1(C)CC(=O)c2cnc(N)nc2C1	–	inactive
CC(C)Oc1ccc(C(=O)Nc2ccc(NC(=O)c3ccco3)c(Cl)c2)cc1	–	3.98 µM (active)
CNC(=S)NNC(=O)COc1ccccc1C	-29%	–
Cc1sc(NC(=O)c2ccco2)c(C(c2ccncc2)N2CCOCC2)c1C (stereo not given)	–	10 µM (active)
O=C(NCCc1ccc(Cl)cc1)c1ncn[nH]1	-101%	–
O=C(c1ccco1)N1CCC2(CC1)CCN(c1ccccc1)CC2	-29.3%	–
O=C1C=CC(=Nc2cccc3c(N=C4C=CC(=O)O4)cccc23)O1	-74.7% [at 11.4 µM]	–
O=c1c(-c2cccs2)nc2cncnc2n1-c1ccccc1	–	6.31 µM (active)
COc1ccc2[nH]cc(CCNc3ncnc4ccc(-c5ccccc5CN(C)C)cc34)c2c1	-27%	–
CCOC(=O)c1c(NC(=O)Nc2ccccc2)sc(C)c1C	–	5.01 µM (active)
CC(C)C(NS(=O)(=O)c1cccs1)C(=O)NCCN1CCN(c2ccccc2)CC1 (stereo not given)	–	14.1 µM (active)
O=C(c1ccco1)N1CCN(c2cc(=O)n(C3CCCCC3)c(=O)[nH]2)CC1	-38.6%	–
CN(C)CCNS(=O)(=O)N(C)C	0.116% [at 11.4 µM]	–

Structure (SMILES)	activity, negative = inhibition	AC50
CCOc1ccc2nc(N3CCCCCC3)sc2c1	–	3.98 µM (active)
CN(C)c1ccc(-c2nc(N3CCNCC3)c3ccccc3n2)cc1	–	15.8 µM (active)
CC(=C\C(=O)O)/C(=C/c1ccccc1)C(=O)O	35.5%	–
CC(=O)c1cc(C#N)c(Oc2cccc(C(F)(F)F)c2)nc1C	–	11.2 µM (active)
COc1cc(C)cc2c(-c3c(O)cc(O)c4c3C[C@H](C)N[C@@H]4C)cc(-c3cc(-c4c(O)cc(O)c5c4C[C@H](C)N[C@@H]5C)c4cc(C)cc(OC)c4c3O)c(O)c12	-31.6% [at 11.4 µM]	–
CCCCc1c2ccccc2nc2[nH]c3ccccc3c12	-4.3%	–
CN(C)CCN(Cc1ccc(Cl)cc1)c1ccccn1	–	6.31 µM (active)
COc1ccccc1N1CCN(Cc2cc(=O)n3ccsc3n2)CC1	–	17.8 µM (active)
O=c1/c(=C\c2ccc(O)cc2)sc2n1C(c1ccccc1)C(c1ccccc1)=NN=2 (stereo not given)	–	1.58 µM (active)
Cc1ccc(CSc2nnc([C@@H]3CCCN3)o2)cc1	–	7.08 µM (active)
C#CCCCO/N=C1/[C@H]2O[C@@H]2[C@@H](O)[C@H]2[C@H]1CCn1c(=O)n(C)c(=O)n12	-3.85% [at 11.4 µM]	–
COc1ccc(-c2nc3cnc(N(C)C)nc3n(CCc3ccccc3)c2=O)cc1	-21.6%	–
CCOc1ccc(-c2nnc(-c3ccncc3)o2)cc1	–	0.112 µM (active)
C[C@@H](O)[C@H]1C(=O)N2C(C(=O)O)=C(S[C@@H]3CN[C@H](C(=O)N(C)C)C3)[C@H](C)[C@H]12	-28.3% [at 25.6 µM]	–
Cc1ccc(NC(=S)NC2CCCC2)cc1	–	3.55 µM (active)
Cc1ccc(NS(=O)(=O)c2ccc(OCC(=O)Nc3cccc([N+](=O)[O-])c3)c(C)c2)cc1	–	2 µM (active)
O=S(=O)(c1ccccc1)N1CCC2(CCN(C(c3ccccc3)c3ccccc3)CC2)CC1	7.59%	–
Cc1ccc[n+](CC(=O)c2cc3ccccc3oc2=O)c1	-0.3%	–
CCC/C=C(\CCC)C(NC(=O)c1cccs1)c1ccc(C(F)(F)F)cc1 (stereo not given)	–	0.316 µM (active)
COC(=O)[C@@]1(Cc2ccc(F)cc2)[C@H]2c3cc(C(=O)N4CCCC4)n(Cc4ccc(S(C)(=O)=O)cc4)c3C[C@H]2CN1C(=O)c1ccccc1	-41.1%	–
COC(Cc1nnc(SC)n1-c1ccc(Cl)cc1)OC	-9.57%	–
O=c1[nH]c2ccccc2n1CCCN1CCN(C(c2ccccc2)c2ccccc2)CC1	-46.5%	–
COn1c(SCc2ccc(C)cc2C)nc2ccccc2c1=O	–	3.55 µM (active)
O=[N+]([O-])/C=C/c1cn(Cc2ccccc2)c2ccccc12	–	1.41 µM (active)

Structure (SMILES)	activity, negative = inhibition	AC50
O[C@H](CNc1ccccn1)c1ccccc1	-7.78% [at 11.4 µM]	–
COc1ccc(C)cc1NC(=O)CN1CCN(S(=O)(=O)c2ccc(F)cc2)CC1	–	2.82 µM (active)
O=C(O)[C@@H]1[C@@H]2C[C@@H]3[C@@H](OC(=O)[C@@H]31)[C@H]2Br	-11.8% [at 11.4 µM]	–
COc1ccccc1CN1CC2(CCN(C(=O)c3cnccn3)CC2)C1	37.1%	–
CCN(CC)CCNC(=O)C(C)c1nn(C)c(=O)c2ccccc12 (stereo not given)	-28%	–
Cc1cnc(CNc2cc(-c3ccc(C(=O)N(C)C)cc3)ncn2)cn1	13.1%	–
COCCNC(=O)c1onc(CSc2cccc(Cl)c2)c1C(=O)O	6.67%	–
Cc1cnc(CNc2ncnc3ccc(-c4cccc(C#N)c4)cc23)cn1	-9.68%	–
CCOC(=O)Cc1csc(NC(=O)c2ccc(S(=O)(=O)N3CCCCC3)cc2)n1	–	14.1 µM (active)
Clc1cccc(Nc2ncnc3ccc(Br)cc23)c1	–	5.01 µM (active)
COc1ccccc1NC(=O)CC1COc2ccccc2O1 (stereo not given)	–	7.08 µM (active)
COc1ccc(Cn2c(SCc3ccccc3C)nc3cc(OC)c(OC)cc3c2=N)cc1	–	20 µM (active)
Cc1ccc(S(=O)(=O)N[C@H](C(=O)Oc2ccc3c(C(F)(F)F)cc(=O)oc3c2)c2ccccc2)cc1	–	20 µM (active)
O=C1c2ccccc2NC(c2ccc(F)cc2)N1Cc1ccco1 (stereo not given)	–	3.55 µM (active)
CCO[P@]1(=O)OC[C@@H]2O[C@H](n3cnc4c(N)ncnc43)[C@H](O)[C@@H]2O1	14% [at 11.4 µM]	–
CCC1(C)CC(CCNS(=O)(=O)c2ccc(C)cc2)(c2ccc(C)cc2)CCO1 (stereo not given)	–	3.98 µM (active)
O=C(Nc1nnc(C2CC2)s1)c1cc(S(=O)(=O)N2CCN(c3ccccc3)CC2)ccc1Cl	–	7.08 µM (active)
CCOc1ccc(OCCOc2ncnc3ccccc23)cc1	–	10 µM (active)
O=C(NCCN1CCOCC1)c1nn2c(c1Cl)NC(c1ccccc1)CC2C(F)(F)F (stereo not given)	-27.1%	–
CN(C)S(=O)(=O)c1nc(Cl)c2[nH]cnc2n1	24.6% [at 11.4 µM]	–
Cc1cc(OC(=O)c2cc(F)c(F)cc2Cl)nc(C)n1	24.4%	–
O=S(=O)(O)c1cc(O)c2c(N=Cc3ccccc3O)cc(S(=O)(=O)O)cc2c1	–	1.58 µM (active)
Cc1cc(NC(=O)c2ccc(S(=O)(=O)N(C)C)cc2)n(-c2ccccn2)n1	4.21%	–
